These results are taken from publication PMC7862700, “An all-to-all approach to the identification of sequence-specific readers for epigenetic DNA modifications on cytosine”.

Common to all, as to assay: DAPPL (digital affinity profiling via proximity ligation, sequencing); 10 mM Tris-HCl pH 7.5, 50 mM NaCl, 1 mM DTT, 4% glycerol, room temperature, 30 min; GST-TFs on glutathione beads, 16-mer random dsDNA library, 0.1% formaldehyde crosslink after washing; high values mean tight binding
Common to all, as to settings: protein: recombinant; tags: N-terminal GST; dsDNA, one strand shown

One assay concerns the target T1, FLI1 (Homo sapiens, UniProt Q01543 1-452).
T1 sequence: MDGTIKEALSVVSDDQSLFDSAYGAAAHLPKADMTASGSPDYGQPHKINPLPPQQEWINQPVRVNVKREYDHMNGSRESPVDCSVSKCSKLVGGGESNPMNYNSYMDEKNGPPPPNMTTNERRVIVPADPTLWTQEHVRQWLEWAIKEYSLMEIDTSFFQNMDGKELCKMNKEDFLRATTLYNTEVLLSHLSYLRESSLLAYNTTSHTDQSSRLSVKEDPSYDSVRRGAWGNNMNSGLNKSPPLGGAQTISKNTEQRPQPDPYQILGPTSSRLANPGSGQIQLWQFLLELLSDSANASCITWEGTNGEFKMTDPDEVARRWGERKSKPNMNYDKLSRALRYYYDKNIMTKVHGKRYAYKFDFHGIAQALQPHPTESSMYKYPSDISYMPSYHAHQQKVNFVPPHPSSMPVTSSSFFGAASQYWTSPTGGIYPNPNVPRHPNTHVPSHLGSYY
In outline: (§1)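 Pools of DNA-barcoded human transcription factors, expressed in yeast as GST fusions on glutathione beads and combined with a tag-only sample, were incubated with 200 nmole of a 16-mer random double-stranded DNA library. Incubation took 30 min at room temperature in Tris/NaCl/DTT/glycerol buffer and was followed by washing, 0.1% formaldehyde crosslinking, proximity ligation (BsaI/T4 ligase, 1 h, 37 °C), PCR amplification and sequencing on an Illumina NextSeq500. Binding signal is the ratio of a hexamer's read frequency for a factor to its frequency for the tag-only sample.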

The target in the next assay is T2, ELK1 (Homo sapiens, UniProt P19419 1-428).
T2 sequence: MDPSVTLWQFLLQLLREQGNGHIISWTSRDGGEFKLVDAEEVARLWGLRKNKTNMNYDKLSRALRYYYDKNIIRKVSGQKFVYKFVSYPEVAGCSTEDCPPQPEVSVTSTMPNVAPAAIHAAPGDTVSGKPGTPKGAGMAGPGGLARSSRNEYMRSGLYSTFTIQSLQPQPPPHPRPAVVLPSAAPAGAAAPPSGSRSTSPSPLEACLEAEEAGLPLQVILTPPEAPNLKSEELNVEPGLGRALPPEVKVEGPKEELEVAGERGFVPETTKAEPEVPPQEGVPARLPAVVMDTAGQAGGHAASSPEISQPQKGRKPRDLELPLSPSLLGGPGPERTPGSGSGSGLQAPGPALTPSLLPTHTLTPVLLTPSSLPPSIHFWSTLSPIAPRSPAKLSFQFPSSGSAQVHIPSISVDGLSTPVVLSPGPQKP
In outline:
as §1

The target in the next assay is T3, GABPA (Homo sapiens, UniProt Q06546 1-454).
T3 sequence: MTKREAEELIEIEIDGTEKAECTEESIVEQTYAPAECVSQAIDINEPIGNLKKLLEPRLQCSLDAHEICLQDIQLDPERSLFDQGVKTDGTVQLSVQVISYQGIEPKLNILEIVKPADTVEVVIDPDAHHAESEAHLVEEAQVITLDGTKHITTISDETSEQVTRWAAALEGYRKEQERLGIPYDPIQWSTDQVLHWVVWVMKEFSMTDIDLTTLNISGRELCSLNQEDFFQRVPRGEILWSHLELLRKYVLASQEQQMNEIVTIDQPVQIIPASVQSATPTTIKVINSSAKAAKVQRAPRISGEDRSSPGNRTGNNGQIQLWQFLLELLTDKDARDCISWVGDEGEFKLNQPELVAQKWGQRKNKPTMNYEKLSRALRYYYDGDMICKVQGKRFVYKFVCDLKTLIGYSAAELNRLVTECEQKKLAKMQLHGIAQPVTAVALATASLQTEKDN
In outline:
as §1

The next assay has as its target T4, ERG (Homo sapiens, UniProt P11308 1-479).
T4 sequence: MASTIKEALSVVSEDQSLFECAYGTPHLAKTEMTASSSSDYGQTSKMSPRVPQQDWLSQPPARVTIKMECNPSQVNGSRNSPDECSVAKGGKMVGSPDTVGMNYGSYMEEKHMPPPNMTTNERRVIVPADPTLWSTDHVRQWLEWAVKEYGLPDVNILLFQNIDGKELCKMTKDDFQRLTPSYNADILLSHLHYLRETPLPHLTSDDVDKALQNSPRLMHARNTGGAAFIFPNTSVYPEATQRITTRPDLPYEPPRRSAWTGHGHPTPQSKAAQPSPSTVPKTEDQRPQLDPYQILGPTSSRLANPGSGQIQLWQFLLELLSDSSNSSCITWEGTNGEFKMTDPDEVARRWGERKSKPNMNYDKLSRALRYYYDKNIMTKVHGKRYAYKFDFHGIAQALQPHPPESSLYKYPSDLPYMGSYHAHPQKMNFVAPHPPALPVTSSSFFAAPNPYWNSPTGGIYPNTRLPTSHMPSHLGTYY
In outline: as §1

The next assay has as its target ELF1 (Homo sapiens, UniProt P32519 1-619). In outline:
as §1

The next assay deals with T5, EHF (Homo sapiens, UniProt Q9NZC4 1-300).
T5 sequence: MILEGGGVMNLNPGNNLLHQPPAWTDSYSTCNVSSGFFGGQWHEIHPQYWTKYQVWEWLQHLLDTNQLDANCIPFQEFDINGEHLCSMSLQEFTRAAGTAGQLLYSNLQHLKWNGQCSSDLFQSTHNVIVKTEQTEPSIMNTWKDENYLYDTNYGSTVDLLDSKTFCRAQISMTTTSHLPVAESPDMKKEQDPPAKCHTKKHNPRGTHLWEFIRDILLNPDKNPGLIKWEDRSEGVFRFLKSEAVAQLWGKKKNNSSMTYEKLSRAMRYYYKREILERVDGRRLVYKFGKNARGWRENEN
In outline: as §1

The target in a further assay is SPI1 (Homo sapiens, UniProt P17947 1-270). In outline: as §1
In a further assay the target is SPIB (Homo sapiens, UniProt Q01892 1-262). In outline:
as §1

The target of a further assay is T6, ELK3 (Homo sapiens, UniProt P41970 1-407).
T6 sequence: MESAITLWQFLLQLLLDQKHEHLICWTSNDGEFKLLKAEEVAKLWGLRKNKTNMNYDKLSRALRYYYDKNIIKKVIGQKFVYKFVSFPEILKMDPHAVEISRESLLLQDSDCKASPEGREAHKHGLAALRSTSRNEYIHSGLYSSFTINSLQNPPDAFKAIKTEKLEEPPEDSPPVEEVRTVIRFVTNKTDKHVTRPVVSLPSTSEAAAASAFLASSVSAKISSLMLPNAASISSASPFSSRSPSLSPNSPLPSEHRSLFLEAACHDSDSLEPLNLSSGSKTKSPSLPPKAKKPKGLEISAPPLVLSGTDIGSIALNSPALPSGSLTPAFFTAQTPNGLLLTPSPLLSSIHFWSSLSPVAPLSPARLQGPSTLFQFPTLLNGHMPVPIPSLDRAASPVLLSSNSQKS
In outline: as §1

ELF1, sequence (P32519 whole entry): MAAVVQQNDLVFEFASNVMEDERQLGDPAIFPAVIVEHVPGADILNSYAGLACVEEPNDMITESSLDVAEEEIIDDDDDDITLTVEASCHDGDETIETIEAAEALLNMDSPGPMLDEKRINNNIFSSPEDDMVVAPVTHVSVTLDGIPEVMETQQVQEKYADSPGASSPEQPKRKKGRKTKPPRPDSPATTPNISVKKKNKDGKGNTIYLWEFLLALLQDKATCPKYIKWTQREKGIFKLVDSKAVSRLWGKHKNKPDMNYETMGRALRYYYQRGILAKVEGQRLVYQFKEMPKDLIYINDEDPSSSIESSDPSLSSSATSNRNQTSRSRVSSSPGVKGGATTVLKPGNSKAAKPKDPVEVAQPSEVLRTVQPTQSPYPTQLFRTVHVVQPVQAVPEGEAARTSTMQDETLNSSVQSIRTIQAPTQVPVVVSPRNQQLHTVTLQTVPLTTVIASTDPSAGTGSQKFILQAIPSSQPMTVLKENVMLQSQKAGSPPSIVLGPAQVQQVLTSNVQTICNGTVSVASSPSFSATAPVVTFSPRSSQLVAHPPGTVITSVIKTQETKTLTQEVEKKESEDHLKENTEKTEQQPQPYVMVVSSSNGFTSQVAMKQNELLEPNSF
SPIB, sequence (Q01892 whole entry): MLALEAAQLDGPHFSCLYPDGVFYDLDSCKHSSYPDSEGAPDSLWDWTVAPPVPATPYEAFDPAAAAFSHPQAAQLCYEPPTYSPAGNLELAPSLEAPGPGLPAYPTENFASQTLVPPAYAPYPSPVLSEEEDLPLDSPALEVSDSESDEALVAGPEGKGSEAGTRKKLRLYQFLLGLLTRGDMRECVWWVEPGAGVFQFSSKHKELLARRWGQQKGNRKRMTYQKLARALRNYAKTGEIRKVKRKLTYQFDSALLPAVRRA

For the sequence CCATTA, the binding signal with FLI1 is 1.08 fold enrichment (6-mer frequency, TF over GST control); with ELK1 it was 1.05 fold enrichment (6-mer frequency, TF over GST control); with GABPA it was 1.11 fold enrichment (6-mer frequency, TF over GST control); with ERG, 1.1 fold enrichment (6-mer frequency, TF over GST control); in the assay with ELF1, 1.14 fold enrichment (6-mer frequency, TF over GST control); in the assay with EHF it was 1.06 fold enrichment (6-mer frequency, TF over GST control). Moreover, the binding signal in the assay with SPI1 was 1.17 fold enrichment (6-mer frequency, TF over GST control); with SPIB it was 1.23 fold enrichment (6-mer frequency, TF over GST control); with ELK3 it was 1.09 fold enrichment (6-mer frequency, TF over GST control).

Regarding TGTAAA, the binding signal in the assay with FLI1 was 1.22 fold enrichment (6-mer frequency, TF over GST control); with ELK1 it was 1.06 fold enrichment (6-mer frequency, TF over GST control); with GABPA, 1.08 fold enrichment (6-mer frequency, TF over GST control); in the assay with ERG, 1.15 fold enrichment (6-mer frequency, TF over GST control); with ELF1, 1.14 fold enrichment (6-mer frequency, TF over GST control); with EHF, 1.13 fold enrichment (6-mer frequency, TF over GST control). In addition, the binding signal in the assay with SPI1 is 1.26 fold enrichment (6-mer frequency, TF over GST control); with SPIB, 1.2 fold enrichment (6-mer frequency, TF over GST control); with ELK3, 1.09 fold enrichment (6-mer frequency, TF over GST control).

As for AGTAAT, the binding signal with FLI1 was 1.02 fold enrichment (6-mer frequency, TF over GST control); with ELK1 it was 1.1 fold enrichment (6-mer frequency, TF over GST control); with GABPA, 1.16 fold enrichment (6-mer frequency, TF over GST control); in the assay with ERG, 1.09 fold enrichment (6-mer frequency, TF over GST control); in the assay with ELF1 it was 1.12 fold enrichment (6-mer frequency, TF over GST control); with EHF, 1.19 fold enrichment (6-mer frequency, TF over GST control). In addition, the binding signal with SPI1 is 1.17 fold enrichment (6-mer frequency, TF over GST control); in the assay with SPIB it was 1.1 fold enrichment (6-mer frequency, TF over GST control); in the assay with ELK3 it was 1.12 fold enrichment (6-mer frequency, TF over GST control).

Regarding CCATTG, the binding signal with FLI1 was 1.33 fold enrichment (6-mer frequency, TF over GST control); with ELK1 it was 1.16 fold enrichment (6-mer frequency, TF over GST control); with GABPA it was 1.32 fold enrichment (6-mer frequency, TF over GST control); with ERG, 1.19 fold enrichment (6-mer frequency, TF over GST control); in the assay with ELF1, 1.15 fold enrichment (6-mer frequency, TF over GST control); with EHF, 1.19 fold enrichment (6-mer frequency, TF over GST control). Further, the binding signal is 1.25 fold enrichment (6-mer frequency, TF over GST control) with SPI1; 1.05 fold enrichment (6-mer frequency, TF over GST control) in the assay with SPIB; 1.16 fold enrichment (6-mer frequency, TF over GST control) with ELK3.

ATGCGG: the binding signal with FLI1 was 1.3 fold enrichment (6-mer frequency, TF over GST control); in the assay with ELK1 it was 1.22 fold enrichment (6-mer frequency, TF over GST control); with GABPA it was 1.2 fold enrichment (6-mer frequency, TF over GST control); in the assay with ERG it was 1.22 fold enrichment (6-mer frequency, TF over GST control); in the assay with ELF1, 1.2 fold enrichment (6-mer frequency, TF over GST control); in the assay with EHF, 1.31 fold enrichment (6-mer frequency, TF over GST control). Also, the binding signal was 1.56 fold enrichment (6-mer frequency, TF over GST control) with SPI1; 1.32 fold enrichment (6-mer frequency, TF over GST control) with SPIB; 1.23 fold enrichment (6-mer frequency, TF over GST control) with ELK3.

Take CAACCA: the binding signal is 1.15 fold enrichment (6-mer frequency, TF over GST control) with FLI1; 1.15 fold enrichment (6-mer frequency, TF over GST control) with ELK1; 1.12 fold enrichment (6-mer frequency, TF over GST control) with GABPA; 1.03 fold enrichment (6-mer frequency, TF over GST control) with ERG; 1.15 fold enrichment (6-mer frequency, TF over GST control) in the assay with ELF1; 1.13 fold enrichment (6-mer frequency, TF over GST control) with EHF. For the same sequence, the binding signal with SPI1 was 1.11 fold enrichment (6-mer frequency, TF over GST control); with SPIB, 1.06 fold enrichment (6-mer frequency, TF over GST control); in the assay with ELK3, 1.18 fold enrichment (6-mer frequency, TF over GST control).

In the case of TTACGC, the binding signal is 1.15 fold enrichment (6-mer frequency, TF over GST control) in the assay with FLI1; 1.06 fold enrichment (6-mer frequency, TF over GST control) in the assay with ELK1; 1.07 fold enrichment (6-mer frequency, TF over GST control) in the assay with GABPA; 1.08 fold enrichment (6-mer frequency, TF over GST control) in the assay with ERG; 1.12 fold enrichment (6-mer frequency, TF over GST control) with ELF1; 1.06 fold enrichment (6-mer frequency, TF over GST control) in the assay with EHF. The binding signal is 1.07 fold enrichment (6-mer frequency, TF over GST control) with SPI1; 1.02 fold enrichment (6-mer frequency, TF over GST control) in the assay with SPIB; 1.21 fold enrichment (6-mer frequency, TF over GST control) with ELK3.
